Screens as filed in PubChem.
ANO1 activ = activators or potentiators of mouse TMEM16A chloride channel; Q8BHY3; HEK293 TMEM16A/YFP-H148Q/I152L, iodide quench fluorescence; stronger effect = lower value; B-score at 10 µM; 340,000 tested, 0.3% active;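 active = fluorescence-ratio B-score plate-corrected deviation score at least 3 library SD below zero, with starting fluorescence score within 5 deviations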;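 also: channel opened by trigger with iodide after compound preincubation; score built on the fluorescence ratio of max minus min over baseline; more negative score means more quench and so TMEM16A activation or potentiation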
CHT allo act = human CHT allosteric activation; CHT-expressing cells, membrane potential dye, choline EC20; stronger effect = higher value; LV-AA mutant CHT in HEK293 cells; B-score at 10 µM; 310,000 tested, 0.49% active;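 active = initial fluorescence not abnormally high and integrated response B-score, plate-corrected, over 3 SD above library mean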
Target sequence (Q9GZV3 whole entry, looked up): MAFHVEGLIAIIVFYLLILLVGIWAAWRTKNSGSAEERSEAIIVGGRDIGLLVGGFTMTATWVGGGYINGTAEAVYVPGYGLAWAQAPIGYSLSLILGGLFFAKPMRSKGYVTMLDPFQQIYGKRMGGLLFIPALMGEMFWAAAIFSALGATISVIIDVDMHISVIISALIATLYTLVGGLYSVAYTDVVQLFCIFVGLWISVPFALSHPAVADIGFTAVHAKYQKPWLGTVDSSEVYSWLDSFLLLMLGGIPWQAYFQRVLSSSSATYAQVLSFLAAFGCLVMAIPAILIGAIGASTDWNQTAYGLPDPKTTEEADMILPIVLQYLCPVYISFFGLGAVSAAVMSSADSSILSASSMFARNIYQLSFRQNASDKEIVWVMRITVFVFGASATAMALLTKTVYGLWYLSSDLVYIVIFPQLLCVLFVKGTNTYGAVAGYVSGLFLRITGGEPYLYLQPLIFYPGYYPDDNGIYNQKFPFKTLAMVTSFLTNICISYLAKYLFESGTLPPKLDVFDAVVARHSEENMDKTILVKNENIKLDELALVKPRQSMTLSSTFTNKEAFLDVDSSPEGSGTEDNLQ
ANO1 block = blocks the mouse calcium-activated chloride channel TMEM16A. AID 588511. normalized B-score (activity score, 25-100; higher = stronger inhibition) at 10 µM. Q8BHY3. 310,000 tested, 1.2% active. HEK293 TMEM16A/YFP iodide influx fluorescence, ionomycin;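 active = ratio plate-corrected score three or more library SD toward inhibition, starting fluorescence score within five deviations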;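 also: score derived from kinetic fluorescence span divided by baseline fluorescence per well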
Kir21 inh = inhibitors of mouse Kir2.1 inward-rectifier potassium channel. P35561. HEK293-Kir2.1, FluxOR thallium flux fluorescence; stronger effect = lower value. B-score at 10 µM. 310,000 tested, 0.85% active;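 active = fluorescence ratio B-score at or below minus 3 SD of library scores, with starting-brightness B-score within 2 SD, cut at about -4.2 in these data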;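 also: channel flux triggered by added potassium and thallium sulfate stimulus; B-score of peak minus minimum fluorescence over baseline after thallium stimulus; more negative B-score means stronger Kir2.1 block with less thallium influx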
GPR7 antag = blocks human GPR7 receptor signaling. inhibition, % at 4.4 µM. P48145. GPR7-expressing cells, fluorescence antagonist assay. 290,000 tested, 1.1% active; in the data active = inhibition above about 16%, passing the limit was not always enough;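 also: cells stimulated with the agonist NPW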
CHT block = inhibitors of human choline transporter CHT; CHT-expressing cells, membrane potential dye, choline response; stronger effect = lower value; 310,000 tested, 0.86% active; Q9GZV3; B-score at 10 µM;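 active = B-score over 3 SD under the library average, and starting fluorescence ratio not unusually high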;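 also: choline stimulus applied at its EC90 after an EC20 pre-addition; B-score computed on integrated fluorescence ratio after choline addition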
Of the large screens only hits and unclear results are named; the others gave an inactive call. Compounds with a hit are over-represented: about 3.7% of the library has one in this group of screens.

O=C(COC(=O)c1ccccc1NC(=O)c1ccccc1)c1ccc([N+](=O)[O-])cc1	CHT allo act 6.4
COc1cc(C(=O)NCC(c2ccco2)N2CCCC2)ccc1OCc1ccc(Cl)cc1Cl (stereo not drawn)	none (no result: CHT allo act, ANO1 block, Kir21 inh, GPR7 antag, CHT block)
COc1ccc(S(=O)(=O)/N=C2/NC(=O)/C(=C\c3cc(OC)c(OC)cc3[N+](=O)[O-])S2)cc1	none
COc1ccc(C(=O)/C(=C\c2ccco2)N2C=CC=CC2=C(C#N)C#N)cc1	Kir21 inh -9.9, GPR7 antag 47
CCCc1nc2c(sc3nc4c(cc32)COC(C)(C)C4)c(=O)n1CCN(C)C	none
O=C(NNC(=O)c1ccccc1C(=O)O)c1ccc(-c2ccccc2)cc1	CHT block -6.7 (no result: ANO1 activ)
Cn1c(NCc2ccc(Cl)cc2)nc2ccccc21	Kir21 inh -9.62
COc1cc(CC(NC(C)=O)C(=O)NC2CCN(C(=O)Nc3ccccc3C)CC2)cc(OC)c1 (stereo not drawn)	none
COc1ccc(C)cc1S(=O)(=O)NC(C)C(=O)Nc1ccc2c(c1)OCO2 (stereo not drawn)	none
CCN(CC)S(=O)(=O)c1ccc(C(=O)NNC(=O)C2COc3ccccc3O2)cc1 (stereo not drawn)	none (no result: CHT allo act, ANO1 block, Kir21 inh, GPR7 antag, CHT block)
Cc1ccc(C(C#N)c2ccc(C(=O)c3ccc(F)cc3)cc2)cc1 (stereo not drawn)	ANO1 block 25
COc1cc(/C=C2/CC/C(=C/c3ccc(O)c(OC)c3)C2=O)ccc1O	ANO1 activ -13
N=c1n(Cc2ccccc2)c2ccccc2n1Cc1ccccc1	none
COc1cc(/C=C2/C(=O)NN(c3cccc(C)c3)C2=O)ccc1OC(=O)c1ccco1	Kir21 inh -6.1
Cc1cc(C)c(-c2c(O)c3cccnc3n(C)c2=O)c(C)c1	none (no result: GPR7 antag)
CC(C)CSC1=NSC2=NC(=O)/C(=C\c3ccccc3)C(=N)N12	ANO1 block 25
CCC(C)(C)C1CCc2c(sc(NC(=O)c3ccccc3C(=O)O)c2C#N)C1 (stereo not drawn)	CHT block -7.71
Cc1ccc(NS(=O)(=O)c2ccc(NC(=O)c3ccccc3C(=O)O)cc2)c(C)c1	none (no result: GPR7 antag)
Cc1csc2nc(CSc3nncn3-c3ccccc3)c(Br)n12	none
COc1ccc(C)cc1NC(=O)C1CCN(S(=O)(=O)c2ccc3c(c2)C(C)(C)C(=O)N3C)CC1	none
CCOC(=O)c1c(NC(C)=O)sc2c(O)cccc12	none
CCCn1c(NCc2cccc(OC)c2OC)nc2ccccc21	none
CCc1ccc(-c2cc(C)no2)cc1S(=O)(=O)N1CCC(C)CC1	ANO1 block 25
CCCCCC(=O)Nc1ccc(N2CCN(C(=O)CCC)CC2)cc1	ANO1 block 100
CCCS(=O)(=O)N1CCN(CCN2C(=O)c3cccc4cccc(c34)C2=O)CC1	none
C(=N\Nc1nc(Nc2ccccc2)nc(N2CCOCC2)n1)/c1c[nH]c2ccccc12	ANO1 block 25 (no result: ANO1 activ)
Cc1ccc(S(=O)(=O)N/N=C2/CC(c3ccccc3)Oc3ccccc32)cc1[N+](=O)[O-] (stereo not drawn)	ANO1 block 100
C/C(=N/OC(=O)c1ccccc1Br)c1ccc(C)cc1	ANO1 block 25
CCC(=O)Nc1ccccc1C(=O)OCC(=O)c1ccc2ccccc2c1	GPR7 antag 19
O=C1CSC(c2ccccc2[N+](=O)[O-])N1c1ccc(O)cc1 (stereo not drawn)	none
CCCC/C(O)=C1\C(=O)CCCC1=NCCc1c(C)[nH]c2ccccc12	Kir21 inh -4.4
N#CCSc1ncnc2ccccc12	none
Cc1ccc(C)c2c1cc(C)c1nnc(SCC(=O)c3cccs3)n12	Kir21 inh -7.54
COc1ccc(Cc2nnc(NC(=O)c3ccccc3Cl)s2)cc1OC	none
Cc1csc2nc(CSc3nc4ccccc4o3)c(Br)n12	ANO1 block 25
O=C(Nc1nccs1)c1cn(-c2ccccc2)nc1-c1ccccc1	GPR7 antag 19
CCCn1c(NCc2c[nH]c3ccccc23)nc2ccccc21	Kir21 inh -7.4
CC1CC(CCC(=O)NC(=S)Nc2ccc(S(N)(=O)=O)cc2)C(=O)O1 (stereo not drawn)	ANO1 activ -4.7
